Structures are written as SMILES. “And” between values parts separate entries of the source, which are not always exact repeats. Equal entries are not always repeated. A number with no mark means an inactive call. Inconclusive results are not listed. A call without a number means that no potency is given here. The source made the active and inactive calls. Unless noted, the call rests on the fitted dose curve; in most records, active means well fitted curve in the direction sought with a large enough effect; inconclusive means small, poorly fitted or top-dose-only effect, or another doubt; inactive means no such curve, though single readings can be large; an effect the other way counts as inactive or inconclusive.

The values below come from PubChem BioAssay (NCATS).

The target in experiment [1] is Nuclear receptor ROR-gamma (Homo sapiens) (UniProt P51449). The experiment is described as follows: qHTS assay for small molecule antagonists of the retinoid-related orphan receptor gamma (ROR-gamma) signaling pathway (AID 651802).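 Further: CHO cells with doxycycline-induced ROR-gamma expression; series mostly up to about 92 µM; nearly all actives have a fitted effect of over 60% in size.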 The essentials:
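Steps: cells dispensed; compound or DMSO transferred by pin tool; doxycycline added to induce the ROR response element-driven luciferase; plates held 16hr at 37C; ONE-Glo added and luminescence measured.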
For orientation: qHTS replaces the single test concentration by a dilution series.

For experiment [2], the target named is Tyrosine-protein kinase Yes (Homo sapiens) (UniProt P07947). The experiment is described as follows: qHTS for small molecule inhibitors of Yes1 kinase: Primary Screen (AID 686947). Further: nearly all actives have a fitted effect of over 60% in size. The essentials: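 ADP-Glo luminescence reports ADP formed by 4 nM Yes1 phosphorylating poly(E4Y) (0.3 mg/mL) with 0.1 mM ATP for 60 min at room temperature, following 20 min compound preincubation; normalised between DMSO wells with and without enzyme.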

Experiment [3] can be described thus: qHTS for small molecule inhibitors of Yes1 kinase: Counter Assay (AID 686950).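 Further: no kinase present so only ADP-Glo detection of a fixed ADP amount is tested; luminescence from ADP-Glo reporting ADP in a fixed ATP and ADP mixture; series mostly up to about 77 µM.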 In outline: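 ADP-Glo luminescence read after a 60 min room-temperature incubation of compound with an ATP/ADP mix (0.08 mM/0.02 mM) and no kinase, following a 20 min compound preincubation. Signal scaled between ATP+ADP (max) and 0.1 mM ATP-only (min) wells; Tris pH 7.5, Mg2+, DTT.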

Experiment [4] is described as follows: qHTS assay for small molecule antagonists of the retinoid-related orphan receptor gamma (ROR-gamma) signaling pathway - cell viability counter screen (AID 720652; active means well fitted curve in the direction sought with a large enough effect in the repeat runs; an effect the other way counts as inactive or inconclusive;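 further: CHO reporter cells with doxycycline-induced ROR-gamma expression; series mostly up to about 92 µM; compound exposure lasted 16 hr before ATP read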). The essentials:
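Steps: seed CHO cells bearing TET-inducible ROR and ROR response element-luciferase; rest 5 hr at 37 C; add compound, then doxycycline; incubate 16 hr; add CellTiter-Glo and read luminescence as ATP-based viability.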

Experiment [5] is described as follows: qHTS assay for environmental chemicals that activate the Aryl hydrocarbon Receptor (AhR) signaling pathway (AID 651777). Further: nearly all actives have a fitted effect of over 15% in size. Particulars: 1A2-DRE human hepatoma cells, luciferase, 24 h; activation: stronger effect = higher value. The essentials:
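Concentration–response screening used 1,200 1A2-DRE cells per well, 24 hr compound exposure (37 C, 5% CO2), and One-Glo luminescence as the AhR-driven CYP1A2 reporter signal.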

For experiment [6], the target named is Peroxisome proliferator-activated receptor alpha (Homo sapiens) (UniProt Q07869). The experiment is described as follows: qHTS assay for small molecule agonists of the peroxisome proliferator-activated receptor alpha (PPARalpha) signaling pathway (AID 651778). The conditions noted are these: PathHunter PPARalpha complementation, chemiluminescence, 6 h; stronger effect = higher value. The essentials:
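Chemiluminescence from complemented enzyme reported PPARalpha activation in cells after 6 hr of compound treatment at 37 C. The detection reagent was incubated for 60 min at room temperature, and compounds were scored as agonists.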

Experiment [7] in a line: qHTS for compounds that reverse cellular toxicity of Amyloid beta (A-beta) peptide in yeast: LOPAC Validation Assay (AID 720559). In outline:
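Yeast expressing toxic A-beta grown with pinned compounds at 30 C for 48 hr. Growth measured as absorbance at 600 nm; data normalized to DMSO and to an equimolar FeCl3/clioquinol mixture as positive control.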

The nature of experiment [8]: qHTS for Activators of Parkin Expression: LOPAC Validation Assay (NLuc Reporter) (AID 720572). The essentials:
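Compound effects on Parkin promoter activity were measured as NanoLuc luminescence after 24 h at 37 C. The neuronal reporter line also carried FLuc, which was read first. LOPAC compounds were tested at 7 concentrations, with normalization to DMSO (0%) and positive control (100%).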

Experiment [9] can be described thus: qHTS for Activators of Parkin Expression: LOPAC Validation Assay (FLuc Reporter) (AID 720573). The essentials: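 Neuronal cell line stably expressing FLuc/NLuc coincidence reporter under the Parkin promoter, 1,500 cells/well, dosed 24 h after seeding in 7-point series for 24 h at 37 C. FLuc luminescence read; normalized to DMSO and positive control (100%).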

Experiment [10] has as its target Arylsulfatase A (Homo sapiens) (UniProt P15289). The experiment in a line: qHTS screen for enhancers of Arylsulfatase A (ASA1): LOPAC Validation Assay (AID 720538). Further: potency means the concentration at half of the fitted maximal effect. The essentials:
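SV40-transformed fibroblasts from an MLD patient (ASA-I179S) were treated with compound for 48 h at 37 C. They were then lysed with 0.5 mM pNCS substrate (final) for 14 h at room temperature and stopped with NaOH; signal read by fluorescence (Ex 525/Em 598 nm), with increase denoting enhanced activity.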

Chain of Peroxisome proliferator-activated receptor alpha (Homo sapiens) (Q07869 whole entry, looked up): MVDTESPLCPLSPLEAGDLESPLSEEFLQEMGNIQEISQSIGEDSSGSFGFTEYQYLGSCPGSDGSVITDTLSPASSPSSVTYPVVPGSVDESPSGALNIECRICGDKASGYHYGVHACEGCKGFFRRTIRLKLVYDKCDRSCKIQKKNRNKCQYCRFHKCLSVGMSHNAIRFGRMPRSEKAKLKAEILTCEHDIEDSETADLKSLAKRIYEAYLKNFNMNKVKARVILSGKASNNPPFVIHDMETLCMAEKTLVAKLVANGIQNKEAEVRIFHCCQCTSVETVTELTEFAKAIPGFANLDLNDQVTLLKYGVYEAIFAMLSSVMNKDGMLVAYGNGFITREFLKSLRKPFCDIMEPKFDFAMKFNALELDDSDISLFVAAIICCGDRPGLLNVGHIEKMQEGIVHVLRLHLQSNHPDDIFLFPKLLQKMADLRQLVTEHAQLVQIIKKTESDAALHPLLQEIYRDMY
Chain of Arylsulfatase A (Homo sapiens) (P15289 whole entry, looked up): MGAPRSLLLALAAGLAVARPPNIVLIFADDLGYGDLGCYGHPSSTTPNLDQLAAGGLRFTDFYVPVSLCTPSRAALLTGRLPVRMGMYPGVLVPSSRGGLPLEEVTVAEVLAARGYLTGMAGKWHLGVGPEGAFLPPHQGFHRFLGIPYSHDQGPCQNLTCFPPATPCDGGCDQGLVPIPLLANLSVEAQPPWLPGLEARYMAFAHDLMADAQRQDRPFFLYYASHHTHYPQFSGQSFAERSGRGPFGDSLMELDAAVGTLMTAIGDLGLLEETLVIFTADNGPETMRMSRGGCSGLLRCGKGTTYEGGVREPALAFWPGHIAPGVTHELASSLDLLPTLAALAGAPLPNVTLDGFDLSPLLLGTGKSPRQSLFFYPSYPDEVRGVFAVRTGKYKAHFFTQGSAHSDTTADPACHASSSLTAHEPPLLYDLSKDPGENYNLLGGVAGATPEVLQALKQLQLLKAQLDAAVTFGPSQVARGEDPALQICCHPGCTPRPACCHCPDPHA
Chain of Nuclear receptor ROR-gamma (Homo sapiens) (P51449 whole entry, looked up): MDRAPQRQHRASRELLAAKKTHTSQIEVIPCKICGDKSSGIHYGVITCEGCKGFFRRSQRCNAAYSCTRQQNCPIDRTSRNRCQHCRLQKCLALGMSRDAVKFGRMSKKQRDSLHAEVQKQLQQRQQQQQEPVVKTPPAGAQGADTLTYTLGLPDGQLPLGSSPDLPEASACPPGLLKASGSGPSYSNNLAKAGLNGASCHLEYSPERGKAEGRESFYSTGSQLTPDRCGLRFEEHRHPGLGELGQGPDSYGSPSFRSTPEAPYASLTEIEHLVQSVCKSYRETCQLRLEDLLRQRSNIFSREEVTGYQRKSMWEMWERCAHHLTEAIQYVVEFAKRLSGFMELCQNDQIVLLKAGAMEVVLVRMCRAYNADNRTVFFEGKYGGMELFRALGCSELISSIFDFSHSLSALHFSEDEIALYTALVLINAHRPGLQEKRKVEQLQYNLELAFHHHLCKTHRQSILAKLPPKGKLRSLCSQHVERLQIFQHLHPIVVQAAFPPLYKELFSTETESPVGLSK
Chain of Tyrosine-protein kinase Yes (Homo sapiens) (P07947 whole entry, looked up): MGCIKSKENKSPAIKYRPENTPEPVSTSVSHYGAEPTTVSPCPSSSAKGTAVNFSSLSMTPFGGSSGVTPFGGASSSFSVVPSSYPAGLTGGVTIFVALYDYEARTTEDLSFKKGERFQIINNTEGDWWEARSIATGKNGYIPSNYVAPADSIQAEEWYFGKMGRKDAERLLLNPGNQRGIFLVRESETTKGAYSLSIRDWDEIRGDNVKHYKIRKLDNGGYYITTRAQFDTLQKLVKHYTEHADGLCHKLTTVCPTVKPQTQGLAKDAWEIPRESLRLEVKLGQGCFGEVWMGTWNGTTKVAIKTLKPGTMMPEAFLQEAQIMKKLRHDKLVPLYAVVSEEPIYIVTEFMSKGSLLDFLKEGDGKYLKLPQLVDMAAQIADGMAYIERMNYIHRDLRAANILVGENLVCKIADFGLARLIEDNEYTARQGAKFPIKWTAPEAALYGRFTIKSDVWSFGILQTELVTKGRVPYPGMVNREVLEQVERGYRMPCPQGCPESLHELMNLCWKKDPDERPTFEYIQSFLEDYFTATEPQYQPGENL

For `NS(=O)(=O)c1cc(C(=O)O)c(NCc2ccco2)cc1Cl`, the call in experiment [1], in [3] and in experiment [4] was inactive. Also, in [2], the Potency entry was “inactive”.
With `CCCCC(CC)COC(=O)C(C#N)=C(c1ccccc1)c1ccccc1` (configuration not stated), the activation in experiment [5] was 0.749%. In [6], the max response was -1.78%.
Regarding `CN(C)c1ccc2nc3ccc(=[N+](C)C)cc-3sc2c1`, the activation in [5] is -2.65%. In experiment [6], the max response was -7.81%.
For the compound `CCCc1cc(=O)[nH]c(=S)[nH]1`, the activation in experiment [5] is 0.594% and 1.79%. Besides, the max response in experiment [6] is -4.59% and -0.354%. The call in [1] and in experiment [4] was inactive.
Regarding `O=c1c(O)c(-c2cc(O)c(O)c(O)c2)oc2cc(O)cc(O)c12`, the compound was called inactive in experiment [7] and in experiment [8]. In addition, the Potency entry in experiment [9] was “inactive”.
Turning to `Cc1ccc(Nc2nccc(N(C)c3ccc4c(C)n(C)nc4c3)n2)cc1S(N)(=O)=O`, the compound was classed as inactive in experiment [3].
Turning to `C[C@H](Cc1ccc(O)c(O)c1)[C@@H](C)Cc1ccc(O)c(O)c1`, the compound was classed as inactive in experiment [7]. Besides, in [9], the Potency result was “inactive”.
Regarding `Oc1ccc2ccccc2c1SSc1c(O)ccc2ccccc12`, the outcome in experiment [7] and in experiment [8] was inactive. Further, the Potency result in [9] is “inactive”.
For `COc1cc2c(cc1OC)C1CC(=O)C(CC(C)C)CN1CC2` (configuration not stated), the outcome in experiment [7] and in experiment [8] was inactive. Moreover, the Potency entry in experiment [9] is “inactive”.
With `NC(=NCc1ccccc1)NC(=O)c1nc(Cl)c(N)nc1N`, the outcome in experiment [7] and in [8] was inactive. For the same compound, the Potency result in [9] is “inactive”.
Take `COc1ccc2cc([C@H](C)C(=O)O)ccc2c1`: the Potency result in experiment [10] and in experiment [9] was “inactive” each time. In addition, the call in [7] and in [8] was inactive.
With `Cc1nc(Nc2ncc(C(=O)Nc3c(C)cccc3Cl)s2)cc(N2CCN(CCO)CC2)n1`, the outcome in experiment [3] was inactive.
Regarding `O=C(O)c1cccnc1Nc1cccc(C(F)(F)F)c1`, the Potency result in experiment [10] and in experiment [9] was “inactive” each time. The call in [7] and in experiment [8] was inactive.
For the compound `COc1cc(Nc2c(C#N)cnc3cc(OCCCN4CCN(C)CC4)c(OC)cc23)c(Cl)cc1Cl`, the outcome in experiment [3] was inactive.
As to `CC1(C)C(=O)N(CCN2CCC(C(=O)c3ccc(F)cc3)CC2)c2ccccc21`, the Potency result in [10] and in experiment [9] was “inactive” throughout. Further, the compound was called inactive in experiment [7] and in experiment [8].
As for `COc1ccccc1N1CCN(CCN(C(=O)C2CCCCC2)c2ccccn2)CC1`, the Potency entry in [10] and in experiment [9] was “inactive” each time. Besides, the compound was called inactive in experiment [7] and in experiment [8].
With `O=C1c2c(O)cc(O)cc2OC(c2ccc(O)c(O)c2)C1O` (configuration not stated), the compound was called inactive in experiment [7] and in [8]. The Potency entry in [9] was “inactive”.
In the case of `O=C1NC(=O)C(c2ccccc2[N+](=O)[O-])=C1Nc1ccc(O)c(Cl)c1`, the compound was classed as inactive in experiment [7] and in [8]. The Potency entry in experiment [9] was “inactive”.
With `O=C1c2ccccc2-c2n[nH]c3cccc1c23`, the Potency result in experiment [10] is “inactive”. Besides, the compound was called inactive in experiment [7].
On to `CN(C)CCCC1(c2ccc(F)cc2)OCc2cc(C#N)ccc21` (configuration not stated), for which the Potency result in [10] and in [9] was “inactive” in each case. Further, the outcome in [7] and in experiment [8] was inactive.
With `O=c1ccc2ccc(O)c(O)c2o1`, the Potency result in experiment [10] and in experiment [9] was “inactive” throughout. The result in experiment [7] and in experiment [8] was inactive.
With `CCN(CC)C(=S)SSC(=S)N(CC)CC`, the Potency result in [10] is “inactive”. Moreover, in experiment [7], the result was inactive.
Consider `O=C(CCc1ccc(O)cc1)c1c(O)cc(O)cc1O`, for which the Potency in experiment [10] was 2690 nM (active). The outcome in experiment [7] and in experiment [8] was inactive. In addition, the Potency result in [9] is “inactive”.
As for `Nc1nc(OCc2ccccc2)c2[nH]cnc2n1`, the compound was called inactive in experiment [7] and in [8]. Further, the Potency result in experiment [9] was “inactive”.
As for `Cc1c(OCC(F)(F)F)ccnc1CS(=O)c1nc2ccccc2[nH]1` (configuration not stated), the Potency result in experiment [10] is “inactive”. Further, in experiment [8], the call was inactive.
In the case of `O=c1cc(N2CCOCC2)oc2c(-c3ccccc3)cccc12`, the Potency result in experiment [10] is “inactive”. Also, the result in experiment [7] was inactive.
As to `Cc1ccc(NC(=O)c2ccc(CN3CCN(C)CC3)cc2)cc1Nc1nccc(-c2cccnc2)n1`, the compound was called inactive in [3].
In the case of `CC(C)c1ccc2c(c1)c(SC(C)(C)C)c(CC(C)(C)C(=O)O)n2Cc1ccc(Cl)cc1`, the result in experiment [3] and in [7] was inactive. For the same compound, the Potency entry in experiment [10] and in experiment [9] was “inactive” throughout.
On to `COc1cc2c(N3CCN(C(=O)Nc4ccc(OC(C)C)cc4)CC3)ncnc2cc1OCCCN1CCCCC1`, for which the compound was classed as inactive in experiment [3].
Consider `Nc1nc(N)c(N=O)c(OCC2CCCCC2)n1`, for which the Potency result in experiment [10] and in experiment [9] was “inactive” throughout. Moreover, the outcome in experiment [7] and in [8] was inactive.
For the compound `NCCCCNCCCN`, the Potency entry in [10] and in experiment [9] was “inactive” each time. Also, the compound was called inactive in experiment [7] and in [8].
As for `NNc1nncc2ccccc12`, the Potency result in experiment [10] was “inactive”.
Turning to `CC(=O)O[C@H]1C(=O)[C@@]2(C)C([C@H](OC(=O)c3ccccc3)[C@]3(O)C[C@H](OC(=O)[C@H](O)[C@@H](NC(=O)c4ccccc4)c4ccccc4)C(C)=C1C3(C)C)[C@]1(OC(C)=O)CO[C@@H]1C[C@@H]2O` (some centres not stated), the Potency entry in experiment [10] and in experiment [9] was “inactive” throughout. Further, the compound was called inactive in [7] and in experiment [8].
As for `O=C(c1ccccc1)c1ccc2n1CCC2C(=O)O` (configuration not stated), the Potency entry in experiment [10] is “inactive”. Also, the compound was classed as inactive in experiment [7] and in [8].
For the compound `OC(CN1CCN(c2cccc(Cl)c2)CC1)C(c1ccccc1)c1ccccc1` (configuration not stated), the Potency entry in experiment [10] and in experiment [9] was “inactive” in each case. Besides, the compound was called inactive in experiment [7] and in experiment [8].
Consider `Nc1ccn([C@@H]2O[C@H](CO)[C@@H](O)C2O)c(=O)n1` (some centres not stated), for which the Potency entry in experiment [10] and in experiment [9] was “inactive” each time. Besides, the call in experiment [7] and in experiment [8] was inactive.
As to `COc1cc2nc(N3CCN(C(=O)C4CCCO4)CC3)nc(N)c2cc1OC` (configuration not stated), the compound was called inactive in experiment [7] and in [8]. In addition, the Potency entry in [9] is “inactive”.
